Compound activity: PubChem, several laboratories
GDH-TPI inh – GDH-TPI coupled enzyme inhibition counter-screen; GDH-TPI coupled enzyme counterscreen, NADH absorbance; inhibition, % at 4.8 µM; AID 588335; 1.2% of 360,000 active
Vc quorum ag – quorum light induction in luxS cqsA deficient V. cholerae; V. cholerae BH1578 lux reporter, luminescence, 6 h; activation, % at 18.7 µM; 0.16% of 350,000 active; AID 588436; in the data active = activation mostly above about 9.7%, no sharp cut-off
FBA Mtb inh – inhibitors of M. tuberculosis fructose-bisphosphate aldolase; inhibition, % at 1 µM; 2.3% of 360,000 active; P9WQA3; purified M. tuberculosis FBA, fluorescence read-out; AID 588726; in the data active = inhibition above about 27%
Target sequence (P9WQA3 whole entry, looked up): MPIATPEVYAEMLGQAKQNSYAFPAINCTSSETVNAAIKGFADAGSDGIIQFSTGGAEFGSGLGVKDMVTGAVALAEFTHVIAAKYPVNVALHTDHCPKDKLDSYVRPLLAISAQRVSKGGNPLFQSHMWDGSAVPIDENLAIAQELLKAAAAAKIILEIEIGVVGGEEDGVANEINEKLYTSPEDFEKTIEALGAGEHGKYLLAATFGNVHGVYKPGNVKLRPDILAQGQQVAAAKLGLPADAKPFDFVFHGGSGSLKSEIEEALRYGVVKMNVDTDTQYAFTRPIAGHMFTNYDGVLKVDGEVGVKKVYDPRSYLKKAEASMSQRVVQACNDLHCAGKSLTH
CCHF vOTU inh – blocks the CCHF virus ovarian tumor domain protease | CCHFV vOTU protease, Pep-AMC fluorescence | 0.55% of 370,000 active | inhibition, % at 11.5 µM | AID 651958
Of the large screens only hits and unclear results are named; the others gave an inactive call. An excerpt weighted towards active compounds, which were near 3.9% of everything screened. Cut-off read from the data, not from the text of the source, unless noted: active = inhibition above about 30%; inactive = the rest.

CC1CCN(N=Nc2nc3c([nH]2)c(=O)n(C)c(=O)n3C)CC1	GDH-TPI inh 31
Cc1ccc(-c2cn3cccnc3n2)cc1NC(=O)c1cccs1	FBA Mtb inh active
CCN1CCc2nc(NC(=O)c3ccccc3)sc2C1	GDH-TPI inh 32.5
CC(=O)Oc1cc2oc(=O)cc(C)c2cc1Cl	FBA Mtb inh active
O=[N+]([O-])c1ccc(-n2ccnc2)cc1	none
O=C(COc1ccccc1)Nc1cccc(-c2cn3cccnc3n2)c1	FBA Mtb inh active
O=c1c2cc(N3CCOCC3)ccc2[nH]c(=S)n1CCCN1CCCCC1	GDH-TPI inh 30.6
CC(Sc1nnnn1-c1ccccc1)C(=O)Nc1ccc(Cl)cn1 (centres undefined)	none
CC(=O)Nc1cccc(-c2nc3ccc(NC(C)=O)cc3[nH]2)c1	FBA Mtb inh active (no result: Vc quorum ag)
c1ccc2[nH]c(CN3CCOCC3)nc2c1	none
Cc1nc(CN2CCC(c3ccccc3)CC2)cc(=O)[nH]1	none
CCCCn1c(-c2cccc(F)c2)nc2c1c(=O)[nH]c(=O)n2CC(C)C	none
O=C(O)c1cc(-c2ccccn2)n[nH]1	none
COc1ccc(Cl)cc1NC(=O)CCn1cnc2ccccc2c1=O	FBA Mtb inh 49.3
COc1ccc(C)cc1NC(=O)C1CCCN1C(=O)OCc1ccccc1 (centres undefined)	none
Cn1cc(C(=O)C(=O)N2CCN(c3ccccc3)CC2)c2ccccc21	none
C#CCOc1ccc(C2C3=C(CC(C)(C)CC3=O)N(CC(=O)O)C3=C2C(=O)CC(C)(C)C3)cc1OC	none
COc1cc([C@H]2Oc3cc([C@H]4Oc5cc(O)cc(O)c5C(=O)[C@@H]4O)ccc3O[C@@H]2CO)ccc1O	GDH-TPI inh 33.7
COc1cc2c(cc1NC(=O)Nc1cccc(C)c1)oc1ccccc12	none
O=C(NCc1ccccc1)c1cc(C2CCCCN2S(=O)(=O)c2cccs2)on1 (centres undefined)	none
O=C(/C=C/c1ccccc1)OCC(=O)N1CCN(c2ccccc2)CC1	none
CC(=C/c1ccccc1)/C=N/NC(=O)c1cnccn1	GDH-TPI inh 43
O=C(N/N=C/c1ccc(N2CCOCC2)cc1)c1ccncc1	none
CN1CCN(C(=O)c2ccc(-c3cnc4cccnn34)cc2)CC1	FBA Mtb inh active
CCc1[nH]c(C)c(C(C)=O)c1C	none
O=C(CN1CCN(CN2C(=O)NC3(CCCCCC3)C2=O)CC1)Nc1ccc(F)cc1	none
COc1cc(OC)cc(-c2c(C#Cc3ccsc3)c3cc(-c4cc(F)cc(F)c4)ccc3n2C)c1	none
Cc1sc2nc(CN(Cc3cccs3)C(=O)C3CC3)[nH]c(=O)c2c1C	none
CCCCNC(=O)CCC(=O)Nc1ccc2nc(N3CCC(C)CC3)cc(C)c2c1	FBA Mtb inh 68
O=C1NC(=S)N/C1=C\c1ccccc1OCc1ccc(C(=O)O)cc1	GDH-TPI inh 41.8
CCOc1ccc(-c2cc(C)[n+](CCN3CCOCC3)c(-c3ccc(OCC)cc3)c2)cc1	GDH-TPI inh 41.0
Cc1cc(NS(=O)(=O)c2ccc(NC(=O)/C=C/c3ccco3)cc2)nc(C)n1	GDH-TPI inh 48
CCc1ccc2c(COC(=O)CNS(=O)(=O)c3ccc(NC(C)=O)cc3)cc(=O)oc2c1	none
COc1cc2oc(=O)ccc2c(OC)c1CC(O)C(C)(C)O (centres undefined)	none
Cc1ccc(C(O)c2ncc(-c3cccc(C(F)(F)F)c3)[nH]2)c(C)c1 (centres undefined)	none
COCCN(CCOC)Cc1c(O)ccc2c3c(c(=O)oc12)CCC3	FBA Mtb inh active
Cc1noc(/C=C/c2ccco2)c1S(=O)(=O)N1CCC(C(=O)NCc2ccco2)CC1	GDH-TPI inh 34 (no result: Vc quorum ag)
CCc1nn(CC(=O)NCCCc2ccccc2)c(=O)c2cc3cc(F)ccc3n12	none (no result: CCHF vOTU inh)
O=C(O)CSC1=NC(=Nc2cccc(Cl)c2)C2(CCCCC2)N1c1ccccc1	none
N#CC(C#N)=C1C=CC=CN1/C(=C\c1ccco1)C(=O)c1ccc(Br)cc1	GDH-TPI inh 37
CCN(CC)c1ccc(-c2nnc(SCC(=O)N(CCOC)c3c(N)n(CC(C)C)c(=O)[nH]c3=O)o2)cc1	GDH-TPI inh 47.2
CC(C)C(=O)Nc1nc(-c2ccc(S(=O)(=O)N3CCOCC3)cc2)cs1	FBA Mtb inh 59.1
O=C1OCCN1C(=O)[C@H]1[C@H](c2ccccc2)C(c2ccccc2)=NN1c1ccccc1	none
C=C(C)Cn1c2ccc(NC(=O)CCc3cccc(Cl)c3)cc2c(=O)n1C	FBA Mtb inh active
O=C(N/N=C/c1ccc(N2CCOCC2)cc1)c1cccs1	GDH-TPI inh 32
